Experimental data reported in PubChem BioAssay AID2810 (NMMLSC, 2010).
The whole screen tested about 1,200 compounds, of which about 65 (5%) were called active. This is one part of a sample in which actives are shown more often than they occur.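 How the source made its calls: active means at either tested dose, response and 90th-percentile vesicle-stain brightness of CD8 cells under set limits and under 9% cells vesicle-bound; inactive means the rest.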

Assay: modulators of CD8 T cell-vesicle binding, confirmation, cherry-picked primary hits, two concentrations (AID 2810);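 on percent response (vesicle binding): ratio of mean FL2 vesicle stain of CD8+ cells to that row's control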
Settings: 2C CD8+ T cell-vesicle binding, flow cytometry; for double positive events: CD8+/vesicle+ events
[1] = at 15.4 µM, stronger effect = lower value

SMILES | double positive events (at 7.7 µM) [%] | double positive events [1] [%] | percent response (vesicle binding) [1] | percent response (vesicle binding) (response, at 7.7 µM) [%]
Cc1c(NC(=S)NC(=O)CCc2ccccc2)c(=O)n(-c2ccccc2)n1C | 21.8 | 30.2 | 295% (inactive) | 278
CCn1c(SCC(=O)NCC2CCCO2)nnc1-c1c[nH]c2ccccc12 (stereo not drawn) | 14.2 | 13.6 | 286% (inactive) | 430
COc1cc(OC)cc(C(=O)NC(C(=O)Nc2ccc3c(c2)CCC3)C(C)C)c1 (stereo not drawn) | 8.9 | 21 | 368% (inactive) | 147
CC(C)NC(=O)NC(=O)COC(=O)c1ccc(F)cc1F | 29.2 | 19.1 | 385% (inactive) | 423
Cc1ccccc1N=C1SC(CC(=O)Nc2ccc3ccccc3c2)C(=O)N1Cc1ccccn1 (stereo not drawn) | 8.6 | 25.6 | 157% (inactive) | 148
COc1cccc(-c2ccc(NC(=O)C3CCCN(Cc4cc(C)[nH]n4)C3)cc2)c1 (stereo not drawn) | 11.6 | 32.2 | 350% (inactive) | 192
O=C1c2cccc3c2[C@H](CCC3)CN1[C@@H]1CN2CCC1CC2 | 19.9 | 28.1 | 727% (inactive) | 238
COc1ccc(/C(O)=C2/C(=O)C(=O)N(Cc3cccnc3)C2c2ccco2)cc1OC (stereo not drawn) | 23.3 | 0.8 | 27% (active) | 360
COc1ccc([C@H]2CC(=O)C=C(/C=C/c3ccccc3)C2)cc1 | 19.1 | 3.3 | 36.9% (active) | 286
C=CCNC(=O)c1c(Cl)nc(C)c([N+](=O)[O-])c1C | 28.7 | 11.5 | 144% (inactive) | 122
COc1ccc(S(=O)(=O)N2CCCC2C(=O)Nc2ccc(C(C)=O)cc2)cc1 (stereo not drawn) | 6.8 | 18.3 | 384% (inactive) | 406
CC(C)(CNC(=O)c1cc2c(s1)CCCC2)N1CCOCC1 | 8 | 20.9 | 213% (inactive) | 164
O=C(NCCO)/C(=C\c1ccc(Br)cc1)NC(=O)c1cccs1 | 6.9 | 24.7 | 683% (inactive) | 70.4
Cc1ccc(NC(=O)COC(=O)c2c(-c3ccccc3)noc2C)c(C)c1 | 5.6 | 14.4 | 137% (inactive) | 226
O=C1CCCc2sccc2N1 | 17.6 | 1.1 | 33.4% (active) | 308
O=C(N/N=C/c1c(O)n(Cc2ccco2)c(=O)[nH]c1=O)c1ccccc1 | 36.4 | 21.6 | 275% (inactive) | 418
O=C(c1ccc(Cl)cc1)N1CCC(C(=O)N2CCN(c3ncccn3)CC2)CC1 | 27.3 | 6.4 | 173% (inactive) | 114
CCOC(=O)CSc1nnnn1-c1cc(OC)c(Cl)cc1OC | 20.1 | 5.9 | 53.3% (active) | 312
CSCCC(NC(=O)c1ccc(=O)n(C)n1)c1nc2ccccc2[nH]1 (stereo not drawn) | 14.9 | 0.9 | 42% (active) | 254
COc1ccccc1NC(=O)Cn1cnc2sc(C)c(S(=O)(=O)N3CCCCC3)c2c1=O | 11.3 | 5.5 | 109% (inactive) | 197
CCc1ccc(NC(=S)N(CCCN2CCOCC2)Cc2ccccn2)cc1 | 22.2 | 40 | 339% (inactive) | 168
Cc1ccsc1C(=O)OCC(=O)N1CCN(c2ccccc2)CC1 | 17.9 | 27 | 263% (inactive) | 143

SMILES | double positive events (at 7.7 µM) [%] | double positive events [1] [%] | percent response (vesicle binding) [1] | percent response (vesicle binding) (response, at 7.7 µM) [%]
COc1ccc(NC(=O)C2CCC(C(C)(C)C)CC2)cc1S(=O)(=O)N1CCCCC1 (stereo not drawn) | 17.3 | 13.7 | 203% (inactive) | 135
CCCc1cc(=O)[nH]c(SCC(=O)N2c3ccccc3CC2C)n1 (stereo not drawn) | 26.4 | 4.8 | 139% (inactive) | 285
CC(C)[C@H]1C(=O)Nc2ccccc2N1C(=O)N[C@@H](Cc1ccccc1)C(=O)N[C@@H](Cc1ccccc1)C(=O)O | 36.3 | 8.9 | 55.5% (active) | 394
CCOC(=O)c1c(NC(=O)CN2C(=O)NC3(CCC(C)CC3)C2=O)sc(C)c1-c1ccc(C)cc1 (stereo not drawn) | 33.5 | 23.6 | 559% (inactive) | 363
O=C(Nc1nc(-c2ccccc2)cs1)c1ccc(N2CCOCC2)c([N+](=O)[O-])c1 | 8.4 | 25.6 | 552% (inactive) | 78.4
Cc1ccc(O)c(CCc2ccccc2)n1 | 15.8 | 2.8 | 113% (inactive) | 128
O=C(Nc1nc2ccccc2n1CCN1CCOCC1)c1ccc(Cn2cc([N+](=O)[O-])cn2)o1 | 23.6 | 23.8 | 145% (inactive) | 260
CSc1ccccc1NC(=O)CN(C)C(=O)c1ccc2c(c1)OCCO2 | 45.7 | 7.6 | 133% (inactive) | 295
O=C(c1ccc(Cn2c(=S)[nH]c3ccccc3c2=O)cc1)N1CCN(c2ccccn2)CC1 | 8.9 | 7 | 222% (inactive) | 465
O=C(NCCN1CCN(c2ccccc2)CC1)c1cccc(Br)c1 | 24.2 | 13.3 | 252% (inactive) | 278
O=C(CSCCO)N1CCc2ccccc21 | 9.8 | 26 | 310% (inactive) | 415
Cc1cc(C(=O)COC(=O)Cc2ccc(Cl)cc2)c(C)n1C | 13.6 | 22.5 | 160% (inactive) | 226
COc1ccc(S(=O)(=O)N(C)c2ccc(C(=O)NCC3CCCO3)cc2)cc1OC (stereo not drawn) | 21.6 | 13.3 | 226% (inactive) | 413
C=CCN1C(=O)c2ccc(C(=O)N3CCN(S(=O)(=O)c4cccc(Cl)c4)CC3)cc2C1=O | 12.4 | 26.8 | 118% (inactive) | 125
CCc1ccc(OCc2cnc(Cl)s2)cc1 | 11.6 | 16.5 | 277% (inactive) | 421
CCNC(=O)CSc1nc(-c2ccccc2)cs1 | 25.1 | 14.3 | 215% (inactive) | 240
O=C(Nc1nnc(C2=COCCO2)o1)C1CCCCC1 | 47.3 | 23 | 200% (inactive) | 280
CCn1cc(CNC(=O)c2ccc(Cl)c([N+](=O)[O-])c2)c(C)n1 | 18.4 | 8.4 | 244% (inactive) | 301
COc1ccc(N(CC(=O)O)S(C)(=O)=O)cc1OC | 24.1 | 30.5 | 229% (inactive) | 691
CC1=C/C(=C(\c2ccc(O)c(C)c2)c2ccccc2S(=O)(=O)O)C=CC1=O | 8.5 | 0.5 | 14.6% (active) | 142
COc1ccc(OC)c(NC(=O)c2ccccc2SC)c1 | 56.3 | 35.3 | 242% (inactive) | –
COc1ccc(C2=CC(=O)C[C@H](c3ccc4c(c3)OCO4)C2)cn1 | 9.9 | 4.4 | 35.6% (active) | 132

SMILES | double positive events (at 7.7 µM) [%] | double positive events [1] [%] | percent response (vesicle binding) [1] | percent response (vesicle binding) (response, at 7.7 µM) [%]
Cc1ccc(NC(=S)N(CCCN2CCOCC2)Cc2cccs2)c(C)c1 | 8.8 | 24.8 | 268% (inactive) | 149
Cc1cc(F)ccc1S(=O)(=O)N1CCCOC1CNC(=O)C(=O)NC1CCCC1 (stereo not drawn) | 11.7 | 9.3 | 255% (inactive) | 451
O=C(Nc1ccccc1C(=O)NCc1cccnc1)c1ccccc1Cl | 25.8 | 14.2 | 202% (inactive) | 364
O=C(NC(=S)Nc1nc(-c2ccccc2)cs1)c1cccs1 | 16.9 | 1.5 | 48.9% (active) | 238
O=C(COc1ccccc1)Nc1cc(S(=O)(=O)N2CCOCC2)ccc1N1CCCC1 | 28.3 | 4.1 | 138% (inactive) | 164
CCc1c(O)cc2n(c1=O)-c1ccccc1C2(C)C | 9.3 | 17.9 | 444% (inactive) | 485
CCCCN(C(=O)COC(=O)c1ccc(C=O)cc1)c1c(N)n(CCC)c(=O)[nH]c1=O | 9.2 | 13.1 | 406% (inactive) | 335
O=C(NCC1CCCCC1)c1ccc(Cl)c(S(=O)(=O)N2CCOCC2)c1 | 9.2 | 22.8 | 342% (inactive) | 135
CCSc1ncnc2sc(C)c(C)c12 | 7.6 | 17.4 | 318% (inactive) | 354
CCOC(=O)c1cnc2nc(C)nn2c1N | 10.5 | 10.6 | 70.8% (inactive) | 113
Cc1ccc(C(=O)NC(C)CCc2ccccc2)cc1[N+](=O)[O-] (stereo not drawn) | 27 | 32.4 | 199% (inactive) | 481
CCCCn1nc(C(=O)N2CCN(S(=O)(=O)c3ccccc3)CC2)c2ccccc2c1=O | 16.5 | 2.2 | 57.2% (inactive) | 484
c1coc(-c2nc3c4c5c(sc4ncn3n2)CCCC5)c1 | 17.3 | 13.1 | 71% (inactive) | 187
CCOc1ccc(-c2nc(N)ncc2-c2ccccc2)c(O)c1 | 4.3 | 34.2 | 276% (active) | 51.6
COc1ccc(C(=O)N2CCN(c3ccc(NC(=O)Cc4ccccc4)cc3)CC2)cc1 | 25.4 | 23.5 | 291% (inactive) | 635
COc1ccc(N(CC(=O)NCCC2=CCCCC2)S(=O)(=O)c2ccc(C)cc2)cc1OC | 8.6 | 22.9 | 140% (inactive) | 96.7
CCCc1nnc(NC(=O)CCC(=O)N2CCC(Cc3ccccc3)CC2)s1 | 11.7 | 25.7 | 200% (inactive) | 291
O=C(Cn1cc(C(F)(F)F)cc(Cl)c1=O)NCCc1ccc(Cl)cc1Cl | 11.1 | 1.7 | 16.3% (active) | 149
NC(=O)NC(=O)COC(=O)CN1C(=O)C2CCCCC2C1=O (stereo not drawn) | 15.9 | 33.3 | 345% (inactive) | 151
Cc1sc2ncnc(NCC(C)(C)N3CCOCC3)c2c1C | 6.4 | 1.9 | 49.2% (active) | 251
Cc1nnc(NC(=O)c2ccc(S(=O)(=O)N(C)c3ccccc3)cc2)s1 | 9.6 | 37.9 | 156% (inactive) | 134
O=C(c1ccc(N2C(=O)C3CC=C(Cl)CC3C2=O)cc1)N1CCCCC1 (stereo not drawn) | 19.3 | 5.2 | 56.9% (active) | 195
